Bioassay records from PubChem.
FBPA coupling cs = counter-screen for Giardia aldolase inhibitors: coupling enzyme system; coupling enzyme system counterscreen, AmpLite Red fluorescence; actives 0.67% (n = 290,000); activity change, negative = inhibition, % at 58.2 µM, hits read low; AID 2472; in the data active = activity change below about -30%
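Activity here indicates interference with the coupling reaction, not aldolase inhibition. Compounds at 57.5 uM final met coupling enzymes for 10 min at RT; substrate and AmpLite Red detection followed, with a 525/598 nm fluorescence read after 20 min.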
TrxR1 substrate = rat thioredoxin reductase 1 substrate activity; O89049; purified TrxR1 substrate turnover, NADPH consumption readout; Potency, µM (titrated, usually from 114 µM), for inactives: at the highest dose activity change, negative = substrate turnover; actives 0.01% (n = 390,000); AID 588456; note: potency is the fitted concentration of half-maximal effect; nearly all actives have a fitted effect of over 50% in size
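Rat TrxR1, dispensed at 90 nM, was prereduced with 400 uM NADPH (final) for 5 min at ~22 deg C, then incubated with compound 15 min before 400 uM selenite. A first-read NADPH fluorescence drop versus no-compound background flagged substrates.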
Eya2 inh = blocks the phosphatase activity of human Eya2; AID 488837; Potency, µM (series often up to 76.9 µM), without a hit: at the highest dose activity, negative = inhibition, usual class: inhibitors; O00167; actives 0.006% (n = 330,000); recombinant Eya2, OMFP fluorescence dephosphorylation (OMFP is methylfluorescein phosphate); note: potency is the fitted concentration of half-maximal effect
Target sequence (O00167 whole entry, looked up): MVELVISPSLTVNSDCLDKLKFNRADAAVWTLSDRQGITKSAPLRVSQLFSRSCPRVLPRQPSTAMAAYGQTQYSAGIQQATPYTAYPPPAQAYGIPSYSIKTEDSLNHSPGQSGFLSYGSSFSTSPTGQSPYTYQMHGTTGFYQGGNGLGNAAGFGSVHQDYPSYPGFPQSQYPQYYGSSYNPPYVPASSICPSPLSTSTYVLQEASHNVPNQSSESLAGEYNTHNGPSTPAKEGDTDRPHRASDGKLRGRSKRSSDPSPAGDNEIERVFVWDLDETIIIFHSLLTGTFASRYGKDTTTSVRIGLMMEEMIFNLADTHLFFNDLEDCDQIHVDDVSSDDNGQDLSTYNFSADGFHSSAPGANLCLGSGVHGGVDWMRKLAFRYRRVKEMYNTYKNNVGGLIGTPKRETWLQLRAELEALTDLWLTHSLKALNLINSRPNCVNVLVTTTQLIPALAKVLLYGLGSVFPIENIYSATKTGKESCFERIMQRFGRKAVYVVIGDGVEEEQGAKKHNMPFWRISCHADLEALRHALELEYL
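Eya2 protein (added as 0.2 uM solution) was preincubated with compound for 10 min at ambient temperature in 50 mM HEPES pH 7.5, 50 mM NaCl, 5 uM MgCl2, 0.05% BSA, 1 mM DTT. OMFP (added at 50 uM) then reacted 10 min; fluorescence read at 485/525 nm.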
rTrxR1 inhibitor = inhibitors of rat thioredoxin reductase 1; O89049; recombinant rTrxR1, NADPH fluorescence consumption, selenite substrate; Potency, µM (series often up to 114 µM), for the others: at the highest dose activity change, negative = inhibition, usual class: inhibitors; actives 1% (n = 390,000); note: potency is the fitted concentration of half-maximal effect; nearly all actives have a fitted effect of over 65% in size
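Rat TrxR1 (90 nM in the dispensed reagent) was pre-reduced with 400 uM NADPH for 5 min at room temperature, then incubated with compound for 15 min. After 400 uM selenite was added, NADPH fluorescence (Ex 340/Em 450 nm) was followed for 8 min.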
IDH1 R132H inh = human IDH1 R132H inhibition | Potency, µM (titrated, usually from 76.6 µM), inactives show at the highest dose activity change, negative = inhibition, actives largely listed as inhibitors | O75874 | IDH1-R132H enzyme, NADPH consumption, diaphorase/resazurin fluorescence | actives 0.093% (n = 390,000); note: potency is the fitted concentration of half-maximal effect; nearly all actives have a fitted effect of over 65% in size
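IDH1-R132H (0.5 ug/mL dispensed) in pH 7.5 Tris buffer was preincubated 30 min with compound, then given a substrate mix of 0.016 mM NADPH and 2 mM alpha-KG for 80 min at room temperature; remaining NADPH was read by diaphorase/resazurin fluorescence.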
* = called active by the depositor; u = inconclusive; x = not tested or not shown; [ ] = remark or other dose. Hits are enriched below; roughly 1.5% of the tested compounds scored in any of these assays. Unless noted, calls come from the whole dose curve; as a rule, active = well fitted curve in the direction sought with a large enough effect; inconclusive = small, poorly fitted or top-dose-only effect, or another doubt; inactive = no such curve, though single readings can be large; an effect the other way counts as inactive or inconclusive. % is set by controls: 0 for no effect and ±100 for the full control effect.

SMILES	FBPA coupling cs	TrxR1 substrate	Eya2 inh	rTrxR1 inhibitor	IDH1 R132H inh
COc1ccc(N2C(=O)CC(NCCNc3ccc([N+](=O)[O-])cn3)C2=O)cc1 (centres undefined)	0	-6%	3%	14µM*	1%
COc1cccc(C(c2c(O)cc(C)n(Cc3ccco3)c2=O)N2CCC(C)CC2)c1 (centres undefined)	x	1%[57.1 µM]	x	-13%[57.1 µM]	15%
Cc1ccnc(SCc2cc(=O)c(OC(=O)c3ccc(S(=O)(=O)N(C)C)cc3)co2)n1	4	2%	0%	10µM*	-2%
CCOc1cc(N2CCOCC2)c(OCC)cc1NC(=O)C(C)C	-3	0%	0%	15%	-3%
NC(=O)c1ccsc1NC(=O)CCS(=O)(=O)c1ccc(Cl)cc1	x	8%[57.1 µM]	3%	18µM*	6%
Cn1c(=S)oc2ccccc21	-3	4%	3%	27%[57.1 µM]	11%
N#C/C(=C\c1ccccc1)C(=O)NNS(=O)(=O)c1cccc([N+](=O)[O-])c1	x	-2%	5%	10µM*	-9%
COc1ccc(C(=O)CCN2CCN(c3ccc(OC)cc3)CC2)cc1	4	-5%[57.1 µM]	-8%	2.8µM*	3%
CCOC(=O)COc1c(Cl)cc(/C=C2\N=C(C)OC2=O)cc1OC	x	8%[57.1 µM]	x	14µM*	4%
CC1(C)CCC(c2ccc(Cl)cc2)=C(CN2CCN(c3ccc(C(=O)NS(=O)(=O)c4ccc(N[C@H](CCN5CCOCC5)CSc5ccccc5)c(S(=O)(=O)C(F)(F)F)c4)cc3)CC2)C1	x	-1%	x	6%	x
NS(=O)(=O)c1ccc(N/N=C/c2ccc(O)c(O)c2O)c([N+](=O)[O-])c1	-46*	-20%	-9%	-6%	18%
Cc1c(C(=O)Nc2ccc(Br)cc2)cnn1C	-4	-10%	-2%	-17%	10%
O=[N+]([O-])c1ccc(S(=O)(=O)N2CCN(c3nc(-c4cccs4)nc4ccccc34)CC2)cc1	x	-9%	x	-8%	x
N#CC1=C(N)C2=CCCC[C@H]2[C@H](c2ccc(Br)cc2)C1(C#N)C#N	-23	3%	3%	5µM*	u
COc1cc(O)c(C(=O)c2ccccc2)cc1O	-47*	x	x	x	x
Cc1cc(C(=O)CSc2nnnn2C)c(C)n1-c1ccc2c(c1)OCCO2	-45*	-4%	-1%	-24%	29%
CCOC(=O)C(CC)Sc1ccc2nnc(-c3ccc(F)cc3)n2n1 (centres undefined)	x	19%	x	20%	x
O=C(CCN1C(=O)/C(=C\c2ccco2)SC1=S)Nc1ccc(C(=O)O)c(O)c1	-9	-5%	2%	40µM*	7%
c1cnc2ccc3ncccc3c2c1	-9	13%	-10%	10%	8%
Cc1ccc(/C=C/C(=O)OCC(=O)N2CC(=O)Nc3ccccc32)o1	-16	-7%[57.1 µM]	u	28µM*	-3%
CSCC[C@H](NC(=O)[C@H](CC(C)C)NC(=O)CCNC(=O)[C@@H](NC(=O)[C@H](Cc1ccccc1)NC(=O)[C@H](CO)NC(=O)[C@@H](N)CC(=O)O)C(C)C)C(N)=O	-3	x	x	x	x
CCCCC1=CC2=CC(=O)C(C)(OC(=O)CC)C(=O)C2=CN1C1CCCCC1 (centres undefined)	-19	5%	1%	u	6%
Cc1c(NS(=O)(=O)c2ccccc2)cc(Cl)c(O)c1C	-1	8%	1%	25µM*	0%
CC1(C)CC(N=C2C([N+](=O)[O-])=CC=C3C2=NC2(CCCCC2)N3O)CC(C)(C)N1	-38*	-2%[57.1 µM]	0%	-8%[57.1 µM]	3%
Cc1ccc(OCCn2c(Br)nc3c2c(=O)n(C)c(=O)n3C)cc1	-50*	-5%	5%	2%	8%
SMILES	FBPA coupling cs	TrxR1 substrate	Eya2 inh	rTrxR1 inhibitor	IDH1 R132H inh
COc1cccc(CNc2cccc3cccnc23)c1O	-57*	-5%	-26%	u	6%
CCc1sc(-c2cc3cccc(OC)c3oc2=O)nc1-c1cc(C)ccc1C	x	30%	x	27%	x
CNc1ccc(/C=C2\C=Cc3ccccc32)cc1I	x	-8%	x	-8%	x
Cc1ccnc(SCc2cc(=O)c(OC(=O)c3cc([N+](=O)[O-])ccc3Cl)co2)n1	1	2%	2%	-19%	11%
COc1ccc(CCn2nnnc2C2(c3ccc(C)cc3)CC2)cc1	x	-2%[57.1 µM]	-12%	-2%[57.1 µM]	x
Cc1cc2cc(C(c3nnnn3Cc3ccco3)N3CCCCC3)c(=O)[nH]c2cc1C (centres undefined)	0	10%	-2%	-18%	0%
C=C1C=C(C(F)F)n2ncc(C(=O)NCc3ccc(Cl)cc3Cl)c2N1	x	15%	x	13%	x
